According to PubChem BioAssay (NCI):
Compounds without any hit were thinned out: in the full panel of roughly 83,000, 20% have a hit.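 For each line, cells grew in 96-well plates with the test compound present at a single concentration for 48 hours.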 Active and inactive are the calls of the source. Rule for the calls: active = growth percent below 10; inactive = the rest.

These molecules were tested on MDA-MB-468 breast (assay: NCI-60 one-dose screen, 48 h (100 = growth as untreated, 0 = no growth, -100 = all killed)). Settings: 10 µM unless noted.

Structure (SMILES) | growth
Cc1cc(C)c(N2C(=O)CC(Nc3ccc(Cl)cc3Cl)C2=O)c(C)c1 (centres undefined) | 96.1% (inactive)
O=[N+]([O-])CC(O)c1ccccc1 (centres undefined) | 98.7% (inactive)
Nc1cc(N)ncn1 | 101% (inactive)
CC(CN)[C@@H]1CC[C@]2(CO)CC[C@]3(C)[C@H](CC[C@@H]4[C@@]5(C)CCC(N)C(C)(C)[C@@H]5CC[C@]43C)[C@@H]12 (some centres undefined) | 6.19% (active)
